Results published in PubChem BioAssay (NCI).
Several values for one entry are separate records, joined by “and”; a condition that tells them apart may be missing. Identical values can stand only once. Compounds without any hit were thinned out: in the full panel of roughly 83,000, 20% have a hit.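 Negative percent growth values reflect cell death: -40 means 40% of the cells present at the start died, and -100 means all died.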 Activity calls are given as the source filed them. The calls were made as follows: active = growth percent below 10; inactive = the rest.

Assays:
Test in all cases: NCI-60 one-dose screen, 48 h (100 = growth as untreated, 0 = no growth, -100 = all killed)
TK-10 renal = test system: TK-10 renal
SK-MEL-2 melanoma = conditions: 10 µM
SN12C renal = conditions: 10 µM
UO-31 renal = conditions: 10 µM
ACHN renal = conditions: 10 µM
CAKI-1 renal = conditions: 10 µM
A498 renal = conditions: 10 µM
CCRF-CEM leukemia = conditions: 10 µM
MOLT-4 leukemia = conditions: 10 µM unless noted
SR leukemia = conditions: 10 µM
RPMI-8226 leukemia = conditions: 10 µM
OVCAR-8 ovarian = conditions: 10 µM
OVCAR-5 ovarian = conditions: 10 µM
OVCAR-4 ovarian = conditions: 10 µM
IGROV1 ovarian = conditions: 10 µM
OVCAR-3 ovarian = conditions: 10 µM
NCI/ADR-RES ovarian = conditions: 10 µM
EKVX NSCLC = conditions: 10 µM
SK-OV-3 ovarian = conditions: 10 µM

C=C(C)[C@@H]1CCc2c(O)c(O)c(=O)cc(C)c2C1
growth (TK-10 renal; 100 µM): -17% (active) and -96.5% (active)

CO[C@@]12[C@H](COC(N)=O)C3=C(C(=O)C(C)=C(N)C3=O)N1C[C@@H]1N[C@@H]12
growth (TK-10 renal; 25 µM): -32.7% (active) and -74.4% (active)

ClCCn1c(CCl)nc2ccc(Cl)cc21
growth (SK-MEL-2 melanoma): -56% (active)
growth (SN12C renal): -47% (active)
growth (UO-31 renal): -82.6% (active)
growth (TK-10 renal; 10 µM): -30.6% (active)
growth (ACHN renal): -68.8% (active)
growth (CAKI-1 renal): -28.5% (active)
growth (A498 renal): 1.48% (active)
growth (CCRF-CEM leukemia): -46.8% (active)
growth (MOLT-4 leukemia): -52.7% (active)
growth (SR leukemia): -32.4% (active)
growth (RPMI-8226 leukemia): -22.2% (active)
growth (OVCAR-8 ovarian): -33% (active)
growth (OVCAR-5 ovarian): -22.9% (active)
growth (OVCAR-4 ovarian): -18.9% (active)
growth (IGROV1 ovarian): -62.5% (active)
growth (OVCAR-3 ovarian): -89.6% (active)
growth (NCI/ADR-RES ovarian): 2.35% (active)

Cc1cc(Cl)ccc1NC(=O)/C(Cl)=C1/Sc2ccccc2NC1=O
growth (EKVX NSCLC): 70.4% (inactive)
growth (SN12C renal): 106% (inactive)
growth (UO-31 renal): 76.4% (inactive)
growth (TK-10 renal; 10 µM): 146% (inactive)
growth (ACHN renal): 85.4% (inactive)
growth (CAKI-1 renal): 60.8% (inactive)
growth (A498 renal): 131% (inactive)
growth (CCRF-CEM leukemia): 76.5% (inactive)
growth (MOLT-4 leukemia): 83.5% (inactive)
growth (SR leukemia): 100% (inactive)
growth (RPMI-8226 leukemia): 69.4% (inactive)
growth (OVCAR-5 ovarian): 93.5% (inactive)
growth (OVCAR-4 ovarian): 89.8% (inactive)
growth (SK-OV-3 ovarian): 103% (inactive)
growth (IGROV1 ovarian): 68.7% (inactive)
growth (OVCAR-3 ovarian): 95.4% (inactive)
growth (NCI/ADR-RES ovarian): 87.6% (inactive)

CC1CCC2(C(=O)O)CCC3(C)C(=CCC4C5(C)CC(O)C(O)C(C)(CO)C5C(O)CC43C)C2C1C (stereo not drawn)
growth (SK-MEL-2 melanoma): 104% (inactive)
growth (EKVX NSCLC): 113% (inactive)
growth (SN12C renal): 96.1% (inactive)
growth (UO-31 renal): 92.8% (inactive)
growth (TK-10 renal; 10 µM): 108% (inactive)
growth (ACHN renal): 116% (inactive)
growth (CAKI-1 renal): 118% (inactive)
growth (CCRF-CEM leukemia): 88.5% (inactive)
growth (MOLT-4 leukemia): 113% (inactive)
growth (SR leukemia): 105% (inactive)
growth (RPMI-8226 leukemia): 128% (inactive)
growth (OVCAR-5 ovarian): 188% (inactive)
growth (OVCAR-4 ovarian): 114% (inactive)
growth (SK-OV-3 ovarian): 103% (inactive)
growth (IGROV1 ovarian): 92.8% (inactive)
growth (OVCAR-3 ovarian): 118% (inactive)
growth (NCI/ADR-RES ovarian): 99.4% (inactive)

COc1cc(N)ccc1Nc1c2ccccc2nc2ccccc12
growth (SK-MEL-2 melanoma): 109% (inactive)
growth (SN12C renal): 81% (inactive)
growth (UO-31 renal): 50.6% (inactive)
growth (TK-10 renal; 10 µM): 88.3% (inactive)
growth (ACHN renal): 88.6% (inactive)
growth (CAKI-1 renal): 70.5% (inactive)
growth (A498 renal): 87.3% (inactive)
growth (MOLT-4 leukemia): 2.72% (active)
growth (SR leukemia): 10.1% (inactive)
growth (OVCAR-8 ovarian): 66.1% (inactive)
growth (OVCAR-5 ovarian): 110% (inactive)
growth (OVCAR-4 ovarian): 5.09% (active)
growth (SK-OV-3 ovarian): 93.9% (inactive)
growth (IGROV1 ovarian): 60.8% (inactive)
growth (OVCAR-3 ovarian): 80.6% (inactive)
growth (NCI/ADR-RES ovarian): 92.7% (inactive)

CN(CC(=O)O)c1ccc(/C=C/c2ccnc3ccccc23)cc1
growth (SK-MEL-2 melanoma): 89% (inactive)
growth (EKVX NSCLC): 69.6% (inactive)
growth (SN12C renal): 85.2% (inactive)
growth (UO-31 renal): 61.7% (inactive)
growth (TK-10 renal; 10 µM): 98.7% (inactive)
growth (ACHN renal): 89.1% (inactive)
growth (CAKI-1 renal): 92.9% (inactive)
growth (A498 renal): 97.1% (inactive)
growth (CCRF-CEM leukemia): 66.8% (inactive)
growth (MOLT-4 leukemia): 34.4% (inactive)
growth (RPMI-8226 leukemia): 70.4% (inactive)
growth (OVCAR-8 ovarian): 80% (inactive)
growth (OVCAR-5 ovarian): 123% (inactive)
growth (OVCAR-4 ovarian): 86.2% (inactive)
growth (SK-OV-3 ovarian): 91.3% (inactive)
growth (IGROV1 ovarian): 77.4% (inactive)
growth (OVCAR-3 ovarian): 90.4% (inactive)
growth (NCI/ADR-RES ovarian): 89.3% (inactive)

O=C(CCc1ccccc1)ON1C(=S)C(c2ccccc2)(c2ccccc2)N=C1Sc1ccccc1
growth (TK-10 renal; 100 µM): 28.6% (inactive) and 7.58% (active)

CN(C)CCNc1cccc2sc3ccc(O)cc3c(=O)c12
growth (SK-MEL-2 melanoma): 64% (inactive)
growth (SN12C renal): 40.4% (inactive)
growth (UO-31 renal): 20% (inactive)
growth (TK-10 renal; 10 µM): 58% (inactive)
growth (ACHN renal): 14.9% (inactive)
growth (CAKI-1 renal): 5.13% (active)
growth (A498 renal): 92.5% (inactive)
growth (MOLT-4 leukemia): 14.3% (inactive)
growth (RPMI-8226 leukemia): 73.4% (inactive)
growth (OVCAR-8 ovarian): 36% (inactive)
growth (OVCAR-5 ovarian): 78.8% (inactive)
growth (OVCAR-4 ovarian): 52.8% (inactive)
growth (SK-OV-3 ovarian): 51.1% (inactive)
growth (IGROV1 ovarian): 50.1% (inactive)
growth (OVCAR-3 ovarian): 41.8% (inactive)
growth (NCI/ADR-RES ovarian): 45% (inactive)

COc1cc2c(cc1C[N+](C)(C)CSc1ccccc1)-c1ccccc1CC2
growth (TK-10 renal; 100 µM): -93.9% (active) and -97.7% (active)

S=C1SCN(CCc2ccccc2)CN1CCc1ccccc1
growth (SK-MEL-2 melanoma): 105% (inactive)
growth (EKVX NSCLC): 109% (inactive)
growth (SN12C renal): 101% (inactive)
growth (UO-31 renal): 70.6% (inactive)
growth (TK-10 renal; 10 µM): 82.1% (inactive)
growth (ACHN renal): 110% (inactive)
growth (CAKI-1 renal): 90.5% (inactive)
growth (CCRF-CEM leukemia): 57.3% (inactive)
growth (MOLT-4 leukemia): 76.8% (inactive)
growth (SR leukemia): 61.2% (inactive)
growth (RPMI-8226 leukemia): 55.8% (inactive)
growth (OVCAR-8 ovarian): 100% (inactive)
growth (OVCAR-5 ovarian): 112% (inactive)
growth (IGROV1 ovarian): 105% (inactive)
growth (OVCAR-3 ovarian): 116% (inactive)
growth (NCI/ADR-RES ovarian): 102% (inactive)

O=C1c2ccccc2CCC1(Br)Br
growth (SN12C renal): 28.3% (inactive)
growth (UO-31 renal): 28% (inactive)
growth (TK-10 renal; 10 µM): -11% (active)
growth (ACHN renal): -95.2% (active)
growth (CAKI-1 renal): 18.7% (inactive)
growth (A498 renal): 70.8% (inactive)
growth (CCRF-CEM leukemia): -22.2% (active)
growth (MOLT-4 leukemia): -13.4% (active)
growth (SR leukemia): 0.0746% (active)
growth (RPMI-8226 leukemia): 1.08% (active)
growth (OVCAR-8 ovarian): 38.6% (inactive)
growth (OVCAR-5 ovarian): 25.8% (inactive)
growth (OVCAR-4 ovarian): -27.5% (active)
growth (SK-OV-3 ovarian): 95% (inactive)
growth (IGROV1 ovarian): 88.4% (inactive)
growth (OVCAR-3 ovarian): -69.6% (active)
growth (NCI/ADR-RES ovarian): 19.3% (inactive)
